High-throughput results deposited in PubChem BioAssay by The Scripps Research Institute Molecular Screening Center.
KLF5 inh: KLF5 expression inhibitors, primary screen, DLD-1 cells, luminescence. DLD-1 KLF5 promoter-luciferase reporter. inhibition, % at 5 µM. 290,000 compounds, 0.23% hits;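 active = inhibition above a per-plate limit of that plate's mean compound inhibition plus 3 SD, cut at about 60% in these data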;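 note: 0% = DMSO wells and 100% = LY294002 at 200 µM; higher means less KLF5 promoter-driven luciferase light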
BaF3 parental: parental Ba/F3 cell viability inhibition, counter-screen for JAK2V617F inhibitor project, murine pro-B, CellTiter-Glo luminescence. AID 1486, 2009. CellTiter-Glo ATP luminescence. inhibition, % at 5.6 µM. 220,000 compounds, 1.1% hits;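 active = inhibition above a per-campaign cutoff, the mean inhibition of all tested compounds plus 3 SD, cut at about 27% in these data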;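 note: 0% = DMSO wells and 100% = JAK Inhibitor I control wells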
DNA FID counter: compounds displacing fluorescent DNA intercalator, primary screen, artefact control for HCV NS3 helicase inhibitor project, biochemical, FID fluorescence; DNA fluorescent intercalator displacement; inhibition, % at 7.9 µM; 290,000 compounds, 0.17% hits; in the data active = inhibition above about 37%;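 note: 0% = vehicle and 100% = reference compound; higher means more ethidium bromide displaced from hairpin DNA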
GPR7 antag: GPR7 receptor antagonists, primary screen, cell-based, fluorescence, single concentration; AID 1861, 2009; 290,000 compounds, 1.1% hits; GPR7-expressing cells, fluorescence antagonist assay; inhibition, % at 4.4 µM; Neuropeptides B/W receptor type 1 (Homo sapiens), P48145; in the data active = inhibition above about 16%, passing the limit was not always enough;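 note: cells stimulated with the agonist NPW; 0% = agonist with vehicle and 100% = vehicle without agonist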
Target sequence (P48145 whole entry, looked up): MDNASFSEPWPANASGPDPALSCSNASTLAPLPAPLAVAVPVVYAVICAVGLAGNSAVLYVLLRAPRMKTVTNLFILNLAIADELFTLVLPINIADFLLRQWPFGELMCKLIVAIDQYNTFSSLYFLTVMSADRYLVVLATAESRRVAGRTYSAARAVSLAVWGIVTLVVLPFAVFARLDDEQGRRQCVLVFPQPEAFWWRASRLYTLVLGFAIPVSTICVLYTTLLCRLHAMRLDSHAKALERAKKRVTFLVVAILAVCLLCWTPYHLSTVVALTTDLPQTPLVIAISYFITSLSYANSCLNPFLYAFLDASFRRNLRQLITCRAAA
Ba/F3 V617F tox: reduced viability of JAK2V617F-dependent Ba/F3 cells, primary screen, JAK2V617F inhibitor project, cell-based, Ba/F3 EpoR-JAK2V617F, luminescence. ATP luminescence. inhibition, % at 5.6 µM. 220,000 compounds, 1.1% hits. AID 1446, 2008;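 active = inhibition above the campaign mean plus 3 SD over all tested compounds, cut at about 24% in these data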;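 note: cytokine-independent growth of Ba/F3 cells driven by EpoR plus mutant JAK2; 0% = DMSO-treated cells and 100% = JAK inhibitor I control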
IEC-6 tox: cytotoxicity in IEC-6 intestinal epithelial cells, primary screen, cytotoxicity control for KLF5 inhibitor project, cell-based, luminescence | IEC-6 cytotoxicity, luminescence viability | inhibition, % at 5 µM | 290,000 compounds, 0.78% hits | AID 1825, 2009;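 note: 0% = plate median of test compound wells and 100% = cytotoxic reference compound wells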
IEC-6 tox confirm: cytotoxic compounds in IEC-6 epithelial cells, confirmation, cytotoxicity control, cell-based, luminescence | 1,900 compounds, 63% hits | shares compounds with IEC-6 tox | AID 1907, 2009 | IEC-6 rat intestinal epithelial viability | inhibition, % at 5 µM;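 note: 0% = vehicle and 100% = reference cytotoxic drug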
* = called active by the depositor; nt = not tested or not shown. Most compounds without a hit are left out; they make up all but 2.6% or so of the library. Cut-off read from the data, not from the text of the source, unless noted: active = inhibition above about 22%; inactive = the rest.

SMILES	KLF5 inh	BaF3 parental	DNA FID counter	GPR7 antag	Ba/F3 V617F tox	IEC-6 tox	IEC-6 tox confirm
Cc1cccc(NC(=O)Cn2cc(C(=O)C3CC3)c3ccccc32)c1C	-12	nt	-21	5	nt	29*	16
CCOC(=O)c1ccc(N2CCOCC2)c(NC(=O)c2c(-c3ccccc3)noc2C)c1	50	54*	-43	-8	75*	61*	50*
COc1ccc(C)cc1NC(=O)C1CCN(S(=O)(=O)c2ccc3c(c2)C(C)(C)C(=O)N3C)CC1	-3	nt	-51	-10	nt	9	nt
COc1ccc(C(=O)COC(=O)C(CCCCN2C(=O)C3C4C=CC(C4)C3C2=O)N2C(=O)C3C4C=CC(C4)C3C2=O)cc1 (configuration not stated)	9	1	-44	5	-1	5	nt
COc1cc(-c2noc(C)c2C#Cc2ccc(N)cc2)cc(OC)c1OC	56	nt	-21	15	nt	87*	64*
COc1ccc(/C(C)=N/NC(=S)NCCc2ccccc2)c(O)c1	-2	nt	-9	11	nt	40*	2
Cc1[nH]n(-c2ccccc2)c(=O)c1/C=N/NC(=O)c1cccc(F)c1	61	nt	-18	1	nt	22*	10
CC(=O)N(CCCN(C)C)Cc1ccccn1	1	1	1	-11	1	6	nt
CC(=O)Nc1ccc(S(=O)(=O)NCc2ccccn2)cc1	-10	-2	5	-5	-1	4	nt
O=C(CSc1nc(-c2ccccc2)cs1)NCCN1C(=O)CSC1=O	-49	10	19	-7	6	2	nt
CCCCn1c(CN2CCN(c3cccc(Cl)c3)CC2)nc2c1c(=O)[nH]c(=O)n2C	27	38*	-35	-7	48*	44*	41*
O=C(N/N=C/c1ccc2c(c1)OCO2)c1cccc(NC(=O)c2ccccc2Cl)c1	20	nt	-26	8	nt	36*	9
Cc1ccc(N=Cc2c(C)[nH]n(-c3nc4ccccc4[nH]3)c2=O)cc1	-9	39*	-1	2	26*	35*	53*
Cc1c(C(=O)OCC(C)C)[nH]c2c1C(=O)CC(c1ccco1)C2 (configuration not stated)	47	76*	-14	-3	79*	81*	57*
CN1CCN(c2oc(-c3ccc([N+](=O)[O-])cc3)nc2C#N)CC1	-6	-3	13	-6	2	4	nt
COc1ccc(C)cc1NC(=O)CNC(c1ccccc1)c1ccc(C)cc1 (configuration not stated)	52	nt	-11	15	nt	69*	51*
COc1ccc(NS(=O)(=O)c2ccc(O)c(NC(=O)c3ccc(S(=O)(=O)N4CCCCCC4)cc3)c2)cc1	7	4	-10	-4	-1	2	nt
Cc1c(Nc2cc(Cl)c3nonc3c2[N+](=O)[O-])c(=O)n(-c2ccccc2)n1C	3	103*	-5	7	95*	96*	9
COc1ccccc1C(=O)Nc1ccc2c(c1)nc(CCNC(=O)c1ccco1)n2C	28	nt	-25	3	nt	69*	53*
COc1ccc(NC(=O)Cn2ncc(Cl)c(Cl)c2=O)cc1S(=O)(=O)N1CCOCC1	12	-6	-27	-6	-4	41*	7
O=C1CCCc2cc3c(cc21)CC1(C3)Cc2cc3c(cc2C1)C(=O)CCC3	17	-6	-18	15	-3	32*	35*
Cc1ccc(C(=O)CCC(=O)Nc2ccc(Cl)c(S(=O)(=O)Nc3cccc(Cl)c3)c2)cc1	-9	8	-3	5	3	1	nt
CC1CCc2nc(N)c(C#N)c(-c3cccnc3)c2C1 (configuration not stated)	8	-2	-9	-17	-3	-4	nt
CCOC(=O)c1ccc(NC(=O)Cn2ncc(Cl)c(Cl)c2=O)cc1	-1	63*	-8	9	56*	35*	32*
CC1(C)C2CCC1(C)C(OC(=O)c1ccccc1C(=O)O)C2 (configuration not stated)	-6	1	-19	-12	-4	-2	nt
SMILES	KLF5 inh	BaF3 parental	DNA FID counter	GPR7 antag	Ba/F3 V617F tox	IEC-6 tox	IEC-6 tox confirm
CCNc1c(NS(=O)(=O)c2ccc(OC)cc2)c(=O)oc2ccccc12	-38	nt	-15	-8	nt	6	nt
CCOP(=O)(OCC)C(Nc1ccccc1)c1cccnc1 (configuration not stated)	-12	2	-7	-10	-2	-1	nt
Cc1ccc(S(=O)(=O)c2nc(-c3ccccc3Cl)oc2N(C)C)cc1	6	nt	-33	-16	nt	24*	16
CC(C)c1ccc(NC(=O)c2n[nH]c(=O)c3ccccc23)cc1	-14	8	-1	-7	1	-5	nt
CCOc1ccc(N=CC2=C(O)CC(c3ccco3)CC2=O)cc1 (configuration not stated)	-13	-2	-15	-2	-6	3	nt
COC(=O)c1cccc(/C=N/NC(N)=S)c1O	54	7	-7	-8	0	49*	12
O=c1oc(-c2ccccc2)cc(Cl)c1Cl	-7	nt	-2	32	nt	31*	21
O=c1[nH]c(NCc2ccco2)nnc1Cc1ccccc1Cl	18	12	-4	13	4	22*	14
COc1ccc(NS(=O)(=O)c2ccc3ccccc3c2)c2ncccc12	34	nt	-9	4	nt	60*	52*
Cc1[nH]n(-c2ccc(Br)cc2)c(=O)c1/C=N/NC(=O)c1ccccc1	44	nt	-12	-4	nt	65*	60*
O=C(NCc1cccnc1)c1ccc(NC(=O)c2ccc([N+](=O)[O-])cc2)cc1	-20	nt	-7	-10	nt	87*	59*
CCOC(=O)N1CCN(C(=O)c2ccc3c(=O)n(Cc4ccccc4OC)c(=S)[nH]c3c2)CC1	-11	-2	-3	12	-7	-7	nt
O=C(/C=C1\SC(=O)NC1=O)Nc1ccc(C(=O)O)cc1	-5	1	10	11	-6	2	nt
CCN(CC)c1ccc(/C=N/NC(=O)CNC(=O)C2COc3ccccc3O2)c(O)c1 (configuration not stated)	60	nt	-13	-8	nt	52*	48*
CCC1=Nc2cc(C(=O)NCCCN3CCOCC3)ccc2Sc2ccccc21	-35	nt	26	0	nt	5	nt
c1ccc2nc3c(nc2c1)c1ccccc1n3CCN1CCOCC1	-111	77*	18	-15	84*	23*	10
COc1ccc(C(=O)c2ccc(N(C)C)cc2)c2ccccc12	60	78*	-11	13	77*	78*	58*
Cc1ccc(C)c(C2NC(=O)c3ccccc3N2)c1 (configuration not stated)	42	39*	-6	4	42*	63*	51*
CC(C)c1cccc(C(C)C)c1NC(=O)CNCC(O)c1ccccc1 (configuration not stated)	-1	nt	8	7	nt	-5	nt
Cc1ccc(CSCC(=O)Nc2ccccc2C(=O)O)cc1	-101	nt	-12	-15	nt	29*	25*
CC(=O)Nc1nc(-c2ccc3c(c2)CCN3C(=O)C2CC2)c(C)s1	-40	nt	-21	-5	nt	49*	4
